Test results taken from PubChem BioAssay AID1159580 (chemical genetic matrix, 2015).
In all, about 5,500 compounds went through this assay and about 2,000 (36%) were called active. Another 18% or so got no clear call; they are omitted. No stated cut-off is given here; in the data, active means normalized growth mostly below about 0.91 (no sharp cut-off); inconclusive means no clear call, values can overlap the other calls; inactive means mostly above about 0.92. This is one part of the list.

Assay: chemical genetic growth profiling, strain panel (AID 1159580);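 further: tested at 20 µM; growth read once vehicle control cultures reached saturation at 30 °C; 1 = growth at the plate median or of vehicle wells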
Details: growth OD

Measured: normalized growth

O=C1NC(=O)C(=O)C(=O)N1
inactive: S. cerevisiae deletion strains, locus YJR075W, strain HOC1, stronger effect = lower value 1.04 | S. cerevisiae deletion strains, locus YKL009W, strain mrt4, stronger effect = lower value 0.992 | S. cerevisiae deletion strains, locus YKL068W, stronger effect = lower value 0.997 | S. cerevisiae deletion strains, locus YKL085W, strain MDH1 (second series), stronger effect = lower value 1 | S. cerevisiae deletion strains, locus YKL085W, strain MDH1, stronger effect = lower value 1 | S. cerevisiae deletion strains, locus YKL160W, strain elf1, stronger effect = lower value 0.989 | S. cerevisiae deletion strains, locus YKL190W, strain CNB1, stronger effect = lower value 1.01 | S. cerevisiae deletion strains, locus YKR001C, strain vps1, stronger effect = lower value 0.994 | S. cerevisiae deletion strains, locus YKR026C, strain gcn3, stronger effect = lower value 0.992 | S. cerevisiae deletion strains, locus YKR091W, strain srl3, stronger effect = lower value 0.989 | S. cerevisiae deletion strains, locus YLL001W, strain dnm1, stronger effect = lower value 0.994 | S. cerevisiae deletion strains, locus YLL026W, stronger effect = lower value 0.998 | S. cerevisiae deletion strains, locus YLL041C, strain sdh2, stronger effect = lower value 1 | S. cerevisiae deletion strains, locus YLR027C, strain aat2, stronger effect = lower value 1 | S. cerevisiae deletion strains, locus YLR039C, strain RIC1, stronger effect = lower value 1.04 | S. cerevisiae deletion strains, locus YLR058C, strain SHM2, stronger effect = lower value 1.02 | S. cerevisiae deletion strains, locus YLR102C, strain apc9, stronger effect = lower value 0.987 | S. cerevisiae deletion strains, locus YLR113W, strain HOG1, stronger effect = lower value 0.967 | S. cerevisiae deletion strains, locus YLR221C, strain rsa3, stronger effect = lower value 0.99 | S. cerevisiae deletion strains, locus YLR258W, strain gsy2, stronger effect = lower value 1.01 | S. cerevisiae deletion strains, locus YLR262C, strain YPT6 (second series), stronger effect = lower value 0.989 | S. cerevisiae deletion strains, locus YLR262C, strain YPT6, stronger effect = lower value 1.04 | S. cerevisiae deletion strains, locus YLR268W, strain sec22, stronger effect = lower value 0.968 | S. cerevisiae deletion strains, locus YLR320W, strain mms22, stronger effect = lower value 0.994 | S. cerevisiae deletion strains, locus YLR330W, strain CHS5, stronger effect = lower value 1.01 | S. cerevisiae deletion strains, locus YLR342W, strain FKS1 (second series), stronger effect = lower value 1.05 | S. cerevisiae deletion strains, locus YLR342W, strain FKS1, stronger effect = lower value 0.975 | S. cerevisiae deletion strains, locus YLR357W, strain rsc2, stronger effect = lower value 0.952 | S. cerevisiae deletion strains, locus YLR370C, strain arc18, stronger effect = lower value 0.982 | S. cerevisiae deletion strains, locus YLR371W, strain rom2, stronger effect = lower value 0.978 | S. cerevisiae deletion strains, locus YLR384C, strain iki3, stronger effect = lower value 0.99 | S. cerevisiae deletion strains, locus YLR418C, strain cdc73, stronger effect = lower value 0.991 | S. cerevisiae deletion strains, locus YML016C, strain PPZ1, stronger effect = lower value 1.01 | S. cerevisiae deletion strains, locus YML032C, strain rad52, stronger effect = lower value 0.976 | S. cerevisiae deletion strains, locus YML120C, strain ndi1, stronger effect = lower value 0.99 | S. cerevisiae deletion strains, locus YML124C, strain tub3, stronger effect = lower value 0.993 | S. cerevisiae deletion strains, locus YMR058W, strain fet3, stronger effect = lower value 0.999 | S. cerevisiae deletion strains, locus YMR078C, strain ctf18, stronger effect = lower value 0.98 | S. cerevisiae deletion strains, locus YMR125W, strain sto1, stronger effect = lower value 0.982 | S. cerevisiae deletion strains, locus YMR129W, stronger effect = lower value 0.982 | S. cerevisiae deletion strains, locus YMR205C, strain PFK2, stronger effect = lower value 1 | S. cerevisiae deletion strains, locus YMR223W, strain ubp8, stronger effect = lower value 1.01 | S. cerevisiae deletion strains, locus YMR231W, strain pep5, stronger effect = lower value 0.98 | S. cerevisiae deletion strains, locus YMR263W, strain SAP30, stronger effect = lower value 1.01 | S. cerevisiae deletion strains, locus YMR307W, strain GAS1, stronger effect = lower value 1.03 | S. cerevisiae deletion strains, locus YNL067W, strain RPL9B, stronger effect = lower value 1.01 | S. cerevisiae deletion strains, locus YNL071W, strain lat1, stronger effect = lower value 0.988 | S. cerevisiae deletion strains, locus YNL128W, strain TEP1, stronger effect = lower value 1.02 | S. cerevisiae deletion strains, locus YNL153C, strain GIM3, stronger effect = lower value 1.02 | S. cerevisiae deletion strains, locus YNL183C, strain NPR1, stronger effect = lower value 0.912 | S. cerevisiae deletion strains, locus YNL209W, strain ssb2, stronger effect = lower value 0.985 | S. cerevisiae deletion strains, locus YNL233W, strain BNI4, stronger effect = lower value 1.01 | S. cerevisiae deletion strains, locus YNL248C, strain rpa49, stronger effect = lower value 0.996 | S. cerevisiae deletion strains, locus YNL250W, strain rad50, stronger effect = lower value 0.995 | S. cerevisiae deletion strains, locus YNL271C, strain bni1, stronger effect = lower value 0.995 | S. cerevisiae deletion strains, locus YNL298W, strain CLA4, stronger effect = lower value 0.999 | S. cerevisiae deletion strains, locus YNL307C, strain MCK1, stronger effect = lower value 1.01 | S. cerevisiae deletion strains, locus YNL322C, strain KRE1 (second series), stronger effect = lower value 0.989 | S. cerevisiae deletion strains, locus YNL322C, strain KRE1, stronger effect = lower value 1.01 | S. cerevisiae deletion strains, locus YNR049C, strain mso1, stronger effect = lower value 0.988 | S. cerevisiae deletion strains, locus YNR052C, strain pop2, stronger effect = lower value 0.971 | S. cerevisiae deletion strains, locus YOL006C, strain TOP1, stronger effect = lower value 1.1 | S. cerevisiae deletion strains, locus YOL012C, strain htz1 0.951 | S. cerevisiae deletion strains, locus YOL147C, strain pex11, stronger effect = lower value 0.998 | S. cerevisiae deletion strains, locus YOR001W, strain rrp6, stronger effect = lower value 0.969 | S. cerevisiae deletion strains, locus YOR061W, strain CKA2, stronger effect = lower value 1.01 | S. cerevisiae deletion strains, locus YOR069W, strain VPS5, stronger effect = lower value 1.01 | S. cerevisiae deletion strains, locus YOR070C, strain gyp1, stronger effect = lower value 0.984 | S. cerevisiae deletion strains, locus YOR080W, strain dia2, stronger effect = lower value 0.99 | S. cerevisiae deletion strains, locus YOR083W, strain WHI5, stronger effect = lower value 0.996 | S. cerevisiae deletion strains, locus YOR106W, strain vam3, stronger effect = lower value 0.99 | S. cerevisiae deletion strains, locus YOR136W, strain idh2, stronger effect = lower value 0.996 | S. cerevisiae deletion strains, locus YOR144C, strain elg1, stronger effect = lower value 0.987 | S. cerevisiae deletion strains, locus YOR184W, strain ser1, stronger effect = lower value 0.997 | S. cerevisiae deletion strains, locus YOR231W, strain MKK1, stronger effect = lower value 0.964 | S. cerevisiae deletion strains, locus YOR265W, strain rbl2, stronger effect = lower value 1.01 | S. cerevisiae deletion strains, locus YOR270C, strain vph1, stronger effect = lower value 1.07 | S. cerevisiae deletion strains, locus YOR290C, strain snf2, stronger effect = lower value 0.983 | S. cerevisiae deletion strains, locus YOR316C, strain cot1, stronger effect = lower value 0.987 | S. cerevisiae deletion strains, locus YPL051W, strain arl3, stronger effect = lower value 1.01 | S. cerevisiae deletion strains, locus YPL055C, strain LGE1, stronger effect = lower value 1.04 | S. cerevisiae deletion strains, locus YPL078C, strain atp4, stronger effect = lower value 0.987 | S. cerevisiae deletion strains, locus YPL106C, strain sse1, stronger effect = lower value 0.99 | S. cerevisiae deletion strains, locus YPL240C, strain hsp82, stronger effect = lower value 0.995 | S. cerevisiae deletion strains, locus YPL241C, strain CIN2, stronger effect = lower value 1.01 | S. cerevisiae deletion strains, locus YPL256C, strain CLN2, stronger effect = lower value 0.955 | S. cerevisiae deletion strains, locus YPR119W, strain clb2, stronger effect = lower value 0.983 | S. cerevisiae deletion strains, locus YPR141C, strain kar3, stronger effect = lower value 0.994 | S. cerevisiae deletion strains, locus YPR163C, strain tif3, stronger effect = lower value 0.987 | S. cerevisiae deletion strains, locus YPR167C, strain met16, stronger effect = lower value 0.986 | S. cerevisiae deletion strains, strain wtn01, stronger effect = lower value 0.98 | S. cerevisiae strains, strain wild type, stronger effect = lower value 1.02
